Assay results as given in PMC11006913.

Columns and labels:
Experiment in all cases: PBM; 200 nM protein, PBS
Settings in all cases: dsDNA, one strand shown
CRX [1] = molecular target: CRX (Homo sapiens, UniProt O43186 26-111)
CRX [2] = molecular target: CRX (Homo sapiens, UniProt O43186 26-111, E42D)
ALX3 [3] = molecular target: ALX3 (Homo sapiens, UniProt O95076 139-225, N203Q)
ALX3 [4] = molecular target: ALX3 (Homo sapiens, UniProt O95076 139-225)
ALX3 [5] = molecular target: ALX3 (Homo sapiens, UniProt O95076 139-225, L168Q)
Sequence of ALX3 (Homo sapiens, UniProt O95076 139-225, L168Q) (O95076 139-225 L168Q): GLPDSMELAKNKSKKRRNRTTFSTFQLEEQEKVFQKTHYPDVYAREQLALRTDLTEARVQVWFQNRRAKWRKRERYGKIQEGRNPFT

ALX3 [6] = molecular target: ALX3 (Homo sapiens, UniProt O95076 139-225, L168V)
Sequence of ALX3 (Homo sapiens, UniProt O95076 139-225, L168V) (O95076 139-225 L168V): as the sequence (O95076 139-225 L168Q) above, with Q30V counted along it

CRX [7] = molecular target: CRX (Homo sapiens, UniProt O43186 26-111, R41L)
Sequence of CRX (Homo sapiens, UniProt O43186 26-111, R41L) (O43186 26-111 R41L): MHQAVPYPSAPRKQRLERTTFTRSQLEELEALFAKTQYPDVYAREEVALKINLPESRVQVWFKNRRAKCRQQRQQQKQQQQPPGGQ

ALX3 [8] = molecular target: ALX3 (Homo sapiens, UniProt O95076 139-225, N203S)
Sequence of ALX3 (Homo sapiens, UniProt O95076 139-225, N203S) (O95076 139-225 N203S): as the sequence (O95076 139-225 L168Q) above, with Q30L, N65S counted along it

PITX2 = PITX2 (Homo sapiens, UniProt Q99697 72-157)

Sequence of CRX (Homo sapiens, UniProt O43186 26-111, E42D) (O43186 26-111 E42D): as the sequence (O43186 26-111 R41L) above, with L16R, E17D counted along it
Sequence of CRX (Homo sapiens, UniProt O43186 26-111) (O43186 26-111): as the sequence (O43186 26-111 R41L) above, with L16R counted along it
Sequence of ALX3 (Homo sapiens, UniProt O95076 139-225) (O95076 139-225): as the sequence (O95076 139-225 L168Q) above, with Q30L counted along it
Sequence of ALX3 (Homo sapiens, UniProt O95076 139-225, N203Q) (O95076 139-225 N203Q): as the sequence (O95076 139-225 L168Q) above, with Q30L, N65Q counted along it

Q: GAGACTGC was tested. Which binding signal (CRX [1]) did it give?
A: 8.28 upbm affinity estimate (log intensity, higher = more binding, comparable within an allelic series)

Q: What about the binding signal (CRX [2]) of the same sequence?
A: 8.22 upbm affinity estimate (log intensity, higher = more binding, comparable within an allelic series)

Q: And the binding signal (ALX3 [3])?
A: 7.74 upbm affinity estimate (log intensity, higher = more binding, comparable within an allelic series)

Q: And the binding signal (ALX3 [4])?
A: 7.6 upbm affinity estimate (log intensity, higher = more binding, comparable within an allelic series)

Q: What about the binding signal (ALX3 [5]) of the same sequence?
A: 7.71 upbm affinity estimate (log intensity, higher = more binding, comparable within an allelic series)

Q: And the binding signal (ALX3 [6])?
A: 7.72 upbm affinity estimate (log intensity, higher = more binding, comparable within an allelic series)

Q: And the binding signal (CRX [7])?
A: 8.35 upbm affinity estimate (log intensity, higher = more binding, comparable within an allelic series)

Q: What about the binding signal (ALX3 [8]) of the same sequence?
A: 7.73 upbm affinity estimate (log intensity, higher = more binding, comparable within an allelic series)

Q: What does the source list for GATAATCC?
A: binding signal (CRX [1]): 13.6 upbm affinity estimate (log intensity, higher = more binding, comparable within an allelic series); binding signal (CRX [2]): 13.8 upbm affinity estimate (log intensity, higher = more binding, comparable within an allelic series); binding signal (PITX2): 13.4 upbm affinity estimate (log intensity, higher = more binding, comparable within an allelic series); binding signal (CRX [7]): 13.9 upbm affinity estimate (log intensity, higher = more binding, comparable within an allelic series)

Q: Which results are given for GAGGATTA?
A: binding signal (CRX [1]): 13.5 upbm affinity estimate (log intensity, higher = more binding, comparable within an allelic series); binding signal (CRX [2]): 13.6 upbm affinity estimate (log intensity, higher = more binding, comparable within an allelic series); binding signal (PITX2): 13.1 upbm affinity estimate (log intensity, higher = more binding, comparable within an allelic series); binding signal (CRX [7]): 13.4 upbm affinity estimate (log intensity, higher = more binding, comparable within an allelic series)

Q: For CGGATTAA, which binding signal (CRX [1]) is on record?
A: 13.7 upbm affinity estimate (log intensity, higher = more binding, comparable within an allelic series)

Q: And the binding signal (CRX [2])?
A: 13.8 upbm affinity estimate (log intensity, higher = more binding, comparable within an allelic series)

Q: What about the binding signal (PITX2) of the same sequence?
A: 13.4 upbm affinity estimate (log intensity, higher = more binding, comparable within an allelic series)

Q: What about the binding signal (CRX [7]) of the same sequence?
A: 13.7 upbm affinity estimate (log intensity, higher = more binding, comparable within an allelic series)

Q: For GATTAAGC, which binding signal (CRX [1]) is on record?
A: 13.1 upbm affinity estimate (log intensity, higher = more binding, comparable within an allelic series)

Q: And the binding signal (CRX [2])?
A: 13.1 upbm affinity estimate (log intensity, higher = more binding, comparable within an allelic series)

Q: What about the binding signal (PITX2) of the same sequence?
A: 12.7 upbm affinity estimate (log intensity, higher = more binding, comparable within an allelic series)

Q: What about the binding signal (CRX [7]) of the same sequence?
A: 12.6 upbm affinity estimate (log intensity, higher = more binding, comparable within an allelic series)

Q: Which binding signal (CRX [1]) does the source give for ATAATCCG here?
A: 13.7 upbm affinity estimate (log intensity, higher = more binding, comparable within an allelic series)

Q: And the binding signal (CRX [2])?
A: 13.8 upbm affinity estimate (log intensity, higher = more binding, comparable within an allelic series)

Q: What about the binding signal (PITX2) of the same sequence?
A: 13.3 upbm affinity estimate (log intensity, higher = more binding, comparable within an allelic series)

Q: What about the binding signal (CRX [7]) of the same sequence?
A: 13.9 upbm affinity estimate (log intensity, higher = more binding, comparable within an allelic series)

Q: Which binding signal (CRX [1]) does the source give for CTTAATCC here?
A: 13.7 upbm affinity estimate (log intensity, higher = more binding, comparable within an allelic series)

Q: And the binding signal (CRX [2])?
A: 13.8 upbm affinity estimate (log intensity, higher = more binding, comparable within an allelic series)

Q: And the binding signal (PITX2)?
A: 13.5 upbm affinity estimate (log intensity, higher = more binding, comparable within an allelic series)

Q: What about the binding signal (CRX [7]) of the same sequence?
A: 13.5 upbm affinity estimate (log intensity, higher = more binding, comparable within an allelic series)

Q: AGGATTAA was tested. Which binding signal (CRX [1]) did it give?
A: 13.6 upbm affinity estimate (log intensity, higher = more binding, comparable within an allelic series)

Q: And the binding signal (CRX [2])?
A: 13.7 upbm affinity estimate (log intensity, higher = more binding, comparable within an allelic series)

Q: What about the binding signal (PITX2) of the same sequence?
A: 13.3 upbm affinity estimate (log intensity, higher = more binding, comparable within an allelic series)

Q: What about the binding signal (CRX [7]) of the same sequence?
A: 13.5 upbm affinity estimate (log intensity, higher = more binding, comparable within an allelic series)

Q: Which binding signal (CRX [1]) does the source give for CAGGATTA here?
A: 13.1 upbm affinity estimate (log intensity, higher = more binding, comparable within an allelic series)

Q: What about the binding signal (CRX [2]) of the same sequence?
A: 13.2 upbm affinity estimate (log intensity, higher = more binding, comparable within an allelic series)

Q: And the binding signal (PITX2)?
A: 12.9 upbm affinity estimate (log intensity, higher = more binding, comparable within an allelic series)

Q: And the binding signal (CRX [7])?
A: 13 upbm affinity estimate (log intensity, higher = more binding, comparable within an allelic series)

Q: What does the source list for ATAATCTC?
A: binding signal (CRX [1]): 13.1 upbm affinity estimate (log intensity, higher = more binding, comparable within an allelic series); binding signal (CRX [2]): 13.1 upbm affinity estimate (log intensity, higher = more binding, comparable within an allelic series); binding signal (PITX2): 12.7 upbm affinity estimate (log intensity, higher = more binding, comparable within an allelic series); binding signal (CRX [7]): 13.1 upbm affinity estimate (log intensity, higher = more binding, comparable within an allelic series)

Q: What does the source list for AAGATTAA?
A: binding signal (CRX [1]): 12.9 upbm affinity estimate (log intensity, higher = more binding, comparable within an allelic series); binding signal (CRX [2]): 12.9 upbm affinity estimate (log intensity, higher = more binding, comparable within an allelic series); binding signal (PITX2): 12.5 upbm affinity estimate (log intensity, higher = more binding, comparable within an allelic series); binding signal (CRX [7]): 12.6 upbm affinity estimate (log intensity, higher = more binding, comparable within an allelic series)

Q: How did the binding signal (CRX [1]) turn out when CTGGATTA was run?
A: 13.1 upbm affinity estimate (log intensity, higher = more binding, comparable within an allelic series)

Q: What about the binding signal (CRX [2]) of the same sequence?
A: 13.1 upbm affinity estimate (log intensity, higher = more binding, comparable within an allelic series)

Q: And the binding signal (PITX2)?
A: 13 upbm affinity estimate (log intensity, higher = more binding, comparable within an allelic series)

Q: What about the binding signal (CRX [7]) of the same sequence?
A: 12.9 upbm affinity estimate (log intensity, higher = more binding, comparable within an allelic series)

Q: With TAATCCTA as the sequence, how does the binding signal (CRX [1]) read?
A: 13.4 upbm affinity estimate (log intensity, higher = more binding, comparable within an allelic series)

Q: What about the binding signal (CRX [2]) of the same sequence?
A: 13.4 upbm affinity estimate (log intensity, higher = more binding, comparable within an allelic series)

Q: What about the binding signal (PITX2) of the same sequence?
A: 13.2 upbm affinity estimate (log intensity, higher = more binding, comparable within an allelic series)

Q: And the binding signal (CRX [7])?
A: 13.3 upbm affinity estimate (log intensity, higher = more binding, comparable within an allelic series)

Q: What does the source list for GCTAATCC?
A: binding signal (CRX [1]): 13.4 upbm affinity estimate (log intensity, higher = more binding, comparable within an allelic series); binding signal (CRX [2]): 13.5 upbm affinity estimate (log intensity, higher = more binding, comparable within an allelic series); binding signal (PITX2): 13.3 upbm affinity estimate (log intensity, higher = more binding, comparable within an allelic series); binding signal (CRX [7]): 13.4 upbm affinity estimate (log intensity, higher = more binding, comparable within an allelic series)

Q: Which results are given for TAATCCGA?
A: binding signal (CRX [1]): 13.6 upbm affinity estimate (log intensity, higher = more binding, comparable within an allelic series); binding signal (CRX [2]): 13.6 upbm affinity estimate (log intensity, higher = more binding, comparable within an allelic series); binding signal (PITX2): 13.1 upbm affinity estimate (log intensity, higher = more binding, comparable within an allelic series); binding signal (CRX [7]): 13.5 upbm affinity estimate (log intensity, higher = more binding, comparable within an allelic series)
